A short description of experiment [1]: qHTS assay to identify small molecule antagonists of the thyroid receptor (TR) signaling pathway (AID 743065). Note: nearly all actives have a fitted effect of over 55% in size. Note: potency is the fitted concentration of half-maximal effect. The procedure, abridged:
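GH3.TRE-Luc rat pituitary cells (two TREs driving luciferase) were dosed with compound, then stimulated with 1 nM T3 (final) for 23.5 h at 37 C. ONE-Glo luminescence was the read-out, with CellTiter-Fluor fluorescence as the cytotoxicity counter-screen.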

Experiment [2] concerns thyroid hormone receptor (rat, GH3 cells). Kind of experiment: qHTS assay to identify small molecule agonists of the thyroid receptor (TR) signaling pathway (AID 743066; calls by dose curve). For orientation: Quantitative high-throughput screening tests each substance at several concentrations.
The target of experiment [3] is Estrogen receptor (Homo sapiens) (UniProt P03372). As to the kind of experiment: qHTS assay to identify small molecule antagonists of the estrogen receptor alpha (ER-alpha) signaling pathway (AID 743069; active = well fitted curve in the direction sought with a large enough effect in the signal ratio in the repeat runs, not every such curve was filed as active; the % refers to the signal ratio). The procedure, abridged: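 Reporter cells (ER-alpha-bla, HEK293 background) are conditioned overnight in stripped-serum medium (2% charcoal-stripped FBS). Compound and 17beta-estradiol exposure runs 18 hr at 37C, 5% CO2.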

Experiment [4] in a line: qHTS assay to identify small molecule antagonists of the estrogen receptor alpha (ER-alpha) signaling pathway - cell viability counter screen (AID 743074; calls by dose curve;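 note: HEK293 cells carrying ER-alpha-UAS-bla reporter stimulated with 17beta-estradiol; nearly all actives have a fitted effect of over 45% in size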).
In experiment [5] the target is Estrogen receptor (Homo sapiens) (UniProt P03372). Kind of experiment: qHTS assay to identify small molecule agonists of the estrogen receptor alpha (ER-alpha) signaling pathway (AID 743075; calls by dose curve;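 note: HEK293 GripTite cells with ER-alpha and UAS-driven beta-lactamase reporter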).
The target is the same in experiment [6]. As to the kind of experiment: qHTS assay to identify small molecule agonists of the estrogen receptor alpha (ER-alpha) signaling pathway using the BG1 cell line (AID 743079). Note: nearly all actives have a fitted effect of over 20% in size. The following applies: BG1Luc4E2 cells, ERE-luciferase agonist, 22 h.
A short description of experiment [7]: qHTS assay to identify small molecule antagonists of the estrogen receptor alpha (ER-alpha) signaling pathway using the BG1 cell line (AID 743080; calls by dose curve;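 note: BG1 cells stimulated with 17beta-estradiol alongside compound; nearly all actives have a fitted effect of over 25% in size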). The procedure, abridged: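 BG1Luc4E2, endogenous ER-alpha, 4xERE-luc; 5 d charcoal-stripped FBS, phenol red free; 24 h plating; cpd + 17beta-estradiol 21.5 h, 37 C/5% CO2; CellTiter-Fluor viability 30 min, then ONE-Glo luciferase 30 min RT.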

The nature of experiment [8]: qHTS assay to identify small molecule antagonists of the estrogen receptor alpha (ER-alpha) signaling pathway using the BG1 cell line - cell viability counter screen (AID 743081).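 Note: compound given together with 17beta-estradiol as the ER stimulus; nearly all actives have a fitted effect of over 45% in size.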
The next experiment has as its target Aromatase (Homo sapiens) (UniProt P11511). Kind of experiment: qHTS assay to identify aromatase inhibitors (AID 743083). Note: nearly all actives have a fitted effect of over 55% in size.
The nature of experiment [9]: qHTS assay to identify aromatase inhibitors - cell viability counter screen (AID 743084).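 Note: cells stimulated with testosterone during compound exposure; nearly all actives have a fitted effect of over 55% in size.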
Experiment [10] can be described thus: qHTS assay to identify small molecule that activate the aryl hydrocarbon receptor (AhR) signaling pathway - cell viability counter screen (AID 743086).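 Note: HepG2 liver cells carrying the AhR DRE luciferase reporter; nearly all actives have a fitted effect of over 45% in size.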 The procedure, abridged: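 HepG2-AhR-luc (HG2L7.5c1) cells, 4000/well, treated 24 h at 37 C with compound; viability measured as CellTiter-Fluor fluorescence after 30 min in the same wells as the luciferase read.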

In experiment [11] the target is Peroxisome proliferator-activated receptor gamma (Homo sapiens) (UniProt P37231). As to the kind of experiment: qHTS assay to identify small molecule agonists of the peroxisome proliferator-activated receptor gamma (PPARg) signaling pathway (AID 743094; active = well fitted activation curve with a large enough effect in the signal ratio in the repeat runs, not every such curve was filed as active; the % refers to the signal ratio). The procedure, abridged:
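Compounds dissolved in DMSO were added to PPARg UAS-bla HEK293H cells for 17 h at 37C, and reporter expression was quantified by fluorescence intensity after 1 h with LiveBLAzer B/G FRET substrate.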

The nature of experiment [12]: qHTS assay for small molecule agonists of the antioxidant response element (ARE) signaling pathway - cell viability counter screen (AID 743203; calls by dose curve; note: nearly all actives have a fitted effect of over 55% in size). The procedure, abridged: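 Following 16 hrs of compound treatment at 37C, HepG2 cells with an ARE-controlled beta-lactamase gene were lysed with CellTiter-Glo. Luminescence was read after 30 min at room temperature.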
The nature of experiment [13]: qHTS assay for small molecule activators of the heat shock response signaling pathway - cell viability counter screen (AID 743209). Note: nearly all actives have a fitted effect of over 50% in size. The procedure, abridged: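 Readout: CellTiter-Glo luminescence, 30 min at room temperature. System: HSE-bla HeLa cells, 1500/well, plated overnight. Treatment: compounds in DMSO, 5 h at 37 C.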
Experiment [14] can be described thus: qHTS assay for small molecule activators of the heat shock response signaling pathway (AID 743210; active = well fitted activation curve with a large enough effect in the signal ratio in the repeat runs, with a control signal flat, not every such curve was filed as active; the % refers to the signal ratio;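 note: HeLa cells with beta-lactamase reporter driven by heat shock elements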). The procedure, abridged:
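Quantitative high-throughput format using an engineered HeLa line in which heat shock response elements drive beta-lactamase; after 5 h with compound, cells received a B/G FRET substrate and fluorescence was read.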

Experiment [15] is described as follows: qHTS assay to identify small molecule agonists of the peroxisome proliferator-activated receptor delta (PPARd) signaling pathway - cell viability counter screen (AID 743211). Note: nearly all actives have a fitted effect of over 55% in size. The procedure, abridged:
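Viability was measured as CellTiter-Glo luminescence (30 min, room temperature) in the same wells as the beta-lactamase readout. GeneBLAzer PPARd UAS-bla HEK293H cells received compound after 5 h plating and were incubated 17 h at 37 C.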

Experiment [16] deals with Aryl hydrocarbon receptor (Homo sapiens) (UniProt P35869). Kind of experiment: qHTS assay to identify small molecule that activate the aryl hydrocarbon receptor (AhR) signaling pathway (AID 743085).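 Note: HG2L7.5c1 human HepG2 liver cells with stably integrated DRE-driven firefly reporter; nearly all actives have a fitted effect of over 15% in size.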 The procedure, abridged: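 Luminescence (ONE-Glo) from a dioxin-responsive-element luciferase reporter in HG2L7.5c1 HepG2 cells after 24 hr compound exposure at 37C; viability measured by CellTiter-Fluor fluorescence beforehand.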

Experiment [17] can be described thus: qHTS assay for small molecule agonists of the antioxidant response element (ARE) signaling pathway (AID 743202; active = well fitted activation curve with a large enough effect in the signal ratio in the repeat runs, not every such curve was filed as active; the % refers to the signal ratio). The procedure, abridged:
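Agonist mode reporter screen: HepG2 cells with ARE-controlled beta-lactamase are incubated with test compounds for 16 h at 37 C, and beta-lactamase activity is measured as fluorescence of cleaved B/G FRET substrate.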

Experiment [18] is described as follows: qHTS assay to identify small molecule antagonists of the peroxisome proliferator-activated receptor gamma (PPARg) signaling pathway - cell viability counter screen (AID 743194). Note: nearly all actives have a fitted effect of over 55% in size. The following applies: Potency: co-treated with 50 nM rosiglitazone. The procedure, abridged: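 Cytotoxicity counter screen in PPARg-bla HEK293H cells, same wells as reporter assay. Compounds plus 50 nM rosiglitazone (final) for 17 h at 37 C, then viability read by CellTiter-Glo luminescence.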

Experiment [19] concerns the target Peroxisome proliferator-activated receptor gamma (Homo sapiens) (UniProt P37231). As to the kind of experiment: qHTS assay to identify small molecule antagonists of the peroxisome proliferator-activated receptor gamma (PPARg) signaling pathway (AID 743191; calls by dose curve; note: nearly all actives have a fitted effect of over 30% in size). The procedure, abridged: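 GeneBLAzer PPARg UAS-bla HEK293H cells, 5 h post-plating, exposed to compounds 17 h at 37C. LiveBLAzer B/G FRET substrate added for 1 h at room temperature; beta-lactamase reporter read by fluorescence intensity.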

Results filed as inconclusive are left out. Unmarked numbers belong to inactive results. Active and inactive are the calls of the source. Unless noted, calls come from the whole dose curve; as a rule, active = well fitted curve in the direction sought with a large enough effect in the repeat runs; inconclusive = weak or mixed curves; inactive = no such curve, though single readings can be large; an effect the other way counts as inactive or inconclusive.
% is set by controls: 0 for no effect and ±100 for the full control effect.

Chain of Estrogen receptor (Homo sapiens) (P03372 whole entry, looked up): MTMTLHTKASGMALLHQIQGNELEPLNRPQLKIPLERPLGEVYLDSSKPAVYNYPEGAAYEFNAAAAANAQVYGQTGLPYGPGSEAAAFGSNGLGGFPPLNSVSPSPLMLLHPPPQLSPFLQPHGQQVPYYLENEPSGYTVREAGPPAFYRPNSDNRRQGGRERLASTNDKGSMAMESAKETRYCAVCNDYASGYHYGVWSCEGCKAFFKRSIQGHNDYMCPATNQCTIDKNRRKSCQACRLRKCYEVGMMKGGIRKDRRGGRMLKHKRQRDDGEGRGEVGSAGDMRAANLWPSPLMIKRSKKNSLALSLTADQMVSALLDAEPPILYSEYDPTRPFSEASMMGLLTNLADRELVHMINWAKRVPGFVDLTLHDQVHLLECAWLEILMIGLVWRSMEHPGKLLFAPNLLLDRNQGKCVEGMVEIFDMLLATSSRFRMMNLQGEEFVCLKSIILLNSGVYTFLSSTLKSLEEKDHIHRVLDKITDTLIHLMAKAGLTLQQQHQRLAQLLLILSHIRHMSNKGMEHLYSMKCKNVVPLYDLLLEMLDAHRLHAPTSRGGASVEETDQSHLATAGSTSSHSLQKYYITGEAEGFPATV
Chain of Peroxisome proliferator-activated receptor gamma (Homo sapiens) (P37231 whole entry, looked up): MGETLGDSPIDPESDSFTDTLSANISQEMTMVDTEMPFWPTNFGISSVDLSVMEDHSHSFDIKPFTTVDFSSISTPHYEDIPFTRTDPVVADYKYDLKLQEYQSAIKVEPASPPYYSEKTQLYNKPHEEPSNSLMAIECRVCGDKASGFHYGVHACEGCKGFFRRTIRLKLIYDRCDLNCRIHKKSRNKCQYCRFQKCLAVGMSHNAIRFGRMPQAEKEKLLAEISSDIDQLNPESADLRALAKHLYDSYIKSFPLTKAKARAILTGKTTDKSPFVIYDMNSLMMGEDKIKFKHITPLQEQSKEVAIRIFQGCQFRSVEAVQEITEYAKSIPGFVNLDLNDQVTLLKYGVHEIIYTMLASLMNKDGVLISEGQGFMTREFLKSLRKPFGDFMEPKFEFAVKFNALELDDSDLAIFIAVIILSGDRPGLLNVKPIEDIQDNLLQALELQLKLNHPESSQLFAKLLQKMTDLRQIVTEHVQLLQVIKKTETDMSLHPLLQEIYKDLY
Chain of Aryl hydrocarbon receptor (Homo sapiens) (P35869 whole entry, looked up): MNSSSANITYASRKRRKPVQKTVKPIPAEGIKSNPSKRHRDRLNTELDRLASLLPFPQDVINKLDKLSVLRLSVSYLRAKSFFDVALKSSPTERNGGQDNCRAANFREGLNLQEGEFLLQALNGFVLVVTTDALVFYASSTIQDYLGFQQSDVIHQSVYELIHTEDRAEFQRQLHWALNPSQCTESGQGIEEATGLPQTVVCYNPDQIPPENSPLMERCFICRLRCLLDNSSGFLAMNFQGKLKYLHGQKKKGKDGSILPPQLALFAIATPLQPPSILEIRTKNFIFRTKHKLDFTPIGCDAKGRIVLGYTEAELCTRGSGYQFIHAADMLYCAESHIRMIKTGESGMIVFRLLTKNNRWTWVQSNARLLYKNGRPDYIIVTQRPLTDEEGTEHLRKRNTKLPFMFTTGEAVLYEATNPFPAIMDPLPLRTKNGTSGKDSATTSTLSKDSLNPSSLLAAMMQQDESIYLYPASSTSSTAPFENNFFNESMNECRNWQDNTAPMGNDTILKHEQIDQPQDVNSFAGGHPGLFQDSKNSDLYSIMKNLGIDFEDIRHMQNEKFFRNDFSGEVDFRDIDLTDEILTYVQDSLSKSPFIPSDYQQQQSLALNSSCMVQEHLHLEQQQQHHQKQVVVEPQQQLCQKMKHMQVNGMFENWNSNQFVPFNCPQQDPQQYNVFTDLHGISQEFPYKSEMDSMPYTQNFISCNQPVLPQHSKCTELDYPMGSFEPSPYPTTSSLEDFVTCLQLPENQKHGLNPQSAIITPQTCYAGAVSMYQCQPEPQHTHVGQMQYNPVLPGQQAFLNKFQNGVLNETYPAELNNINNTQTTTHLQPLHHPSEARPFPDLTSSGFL
Chain of Aromatase (Homo sapiens) (P11511 whole entry, looked up): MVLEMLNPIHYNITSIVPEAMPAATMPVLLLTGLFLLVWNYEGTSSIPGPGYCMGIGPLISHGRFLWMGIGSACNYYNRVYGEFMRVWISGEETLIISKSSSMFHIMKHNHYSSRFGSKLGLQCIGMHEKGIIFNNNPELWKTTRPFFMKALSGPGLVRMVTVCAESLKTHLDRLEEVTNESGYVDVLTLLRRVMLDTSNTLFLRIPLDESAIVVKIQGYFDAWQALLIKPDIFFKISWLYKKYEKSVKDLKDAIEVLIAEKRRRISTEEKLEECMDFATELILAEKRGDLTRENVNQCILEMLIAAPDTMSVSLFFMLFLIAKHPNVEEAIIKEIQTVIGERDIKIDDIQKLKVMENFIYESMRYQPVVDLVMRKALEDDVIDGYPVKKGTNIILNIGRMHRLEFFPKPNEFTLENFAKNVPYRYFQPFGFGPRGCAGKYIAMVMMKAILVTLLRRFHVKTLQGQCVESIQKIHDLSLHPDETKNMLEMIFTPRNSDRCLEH

Turning to `C=C(C)[C@@H]1CC=C(C=O)CC1`, the Potency result in [1], in experiment [2], in experiment [3], in experiment [5], in experiment [7] and in experiment [8] was “inactive” each time. The Potency result (in the experiment with Aromatase (Homo sapiens); in experiment [9]; in experiment [12]; in [13]; in [15]) was “inactive” throughout. For the same compound, the compound was classed as inactive in experiment [4], in experiment [10], in experiment [11] and in [14]. In addition, in [6] (at 70.3 µM (top of the series)), the activation was 3.7%.

Consider `O=NN1CCN(N=O)CC1`, for which the Potency entry in [1], in experiment [2], in [3], in experiment [5], in [7] and in experiment [8] was “inactive” in each case. The Potency result (with Aromatase (Homo sapiens); in [9]; in experiment [16]; in experiment [17]; in [12]; in experiment [13]) was “inactive” throughout. In addition, in experiment [15], the Potency entry is “inactive”. For the same compound, the result in [4], in [10] and in [14] was inactive. For the same compound, the activation in experiment [6] (at 70.3 µM (top of the series)) was 9.64%.

As for `N#CCBr`, the Potency entry in [1], in experiment [2], in [3], in experiment [5], in experiment [7] and in experiment [8] was “inactive” in each case. Also, the Potency result (with Aromatase (Homo sapiens); in experiment [9]; in experiment [16]; in [18]; in experiment [17]; in [12]) was “inactive” throughout. For the same compound, the Potency result in experiment [13] and in experiment [15] was “inactive” in each case. The compound was classed as inactive in [4], in experiment [10] and in experiment [14]. The activation in experiment [6] (at 95 µM (top of the series)) was 0.199%.

On to `CCOc1nc(C(Cl)(Cl)Cl)ns1`, for which the Potency entry in experiment [1], in experiment [2], in experiment [3], in experiment [5], in experiment [7] and in experiment [8] was “inactive” throughout. Also, the Potency result (with Aromatase (Homo sapiens); in experiment [9]; in experiment [16]; in [18]; in [17]; in experiment [12]) was “inactive” each time. Besides, in experiment [15], the Potency entry is “inactive”. The call in experiment [4], in experiment [10], in experiment [11] and in [14] was inactive. In [6] (at 70.3 µM (top of the series)), the activation was 4.23%.

With `CC(CC(C#N)(c1ccccc1)c1ccccc1)N(C)C` (stereo unspecified), the Potency in experiment [1] is 30.5 µM (active). The Potency entry (in experiment [2]; in experiment [3]; in [5]; in experiment [7]; in [8]; in the experiment with Aromatase (Homo sapiens)) was “inactive” throughout. Further, the Potency result in [9], in experiment [16], in experiment [12] and in experiment [13] was “inactive” throughout. Also, the outcome in experiment [4] and in experiment [14] was inactive. The activation in experiment [6] (at 70.3 µM (top of the series)) was -6.75%.

Consider `CC(=O)CC(c1ccc(Cl)cc1)c1c(O)c2ccccc2oc1=O` (stereo unspecified), for which the Potency result in experiment [1], in [2], in experiment [3], in [5], in [7] and in [8] was “inactive” in each case. Besides, the Potency entry (with Aromatase (Homo sapiens); in [9]; in experiment [16]; in experiment [19]; in experiment [18]; in experiment [12]) was “inactive” each time. Further, the Potency result in experiment [13] and in experiment [15] was “inactive” each time. Also, the compound was classed as inactive in [4], in experiment [10] and in [14]. Besides, the activation in [6] (at 95 µM (top of the series)) is -6.05%.

With `O=C(O)c1ccc2[nH]cc(CCCCN3CC=C(c4ccccc4)CC3)c2c1`, the Potency entry in experiment [1], in experiment [2], in [3], in experiment [5], in experiment [7] and in experiment [8] was “inactive” throughout. Besides, the Potency result (with Aromatase (Homo sapiens); in experiment [9]; in experiment [16]; in experiment [18]; in experiment [12]; in experiment [13]) was “inactive” in each case. For the same compound, in experiment [15], the Potency entry is “inactive”. For the same compound, the outcome in experiment [4], in experiment [10] and in experiment [11] was inactive. Besides, the activation in experiment [6] (at 70.3 µM (top of the series)) is -2.02%.

With `[Cl][Sn]([Cl])([Cl])[Cl]`, the Potency result in [1], in experiment [2], in experiment [3], in experiment [5], in [7] and in experiment [8] was “inactive” each time. The Potency result (in the experiment with Aromatase (Homo sapiens); in [9]; in [16]; in experiment [17]; in experiment [12]; in experiment [13]) was “inactive” in each case. The Potency entry in experiment [15] is “inactive”. Further, the call in experiment [4], in experiment [10], in experiment [11] and in experiment [14] was inactive. In experiment [6] (at 95 µM (top of the series)), the activation was -3.53%.

The values are drawn from PubChem BioAssay (Tox21).
